This passage reports cell viability results from the supplement of paper PMC10981050.

The structures appear in SMILES notation. Where a name gives a salt, the structure may show the parent alone.

The term cell viability denotes a read-out of living cells in per cent, often relative to untreated cells.

This assay relates to MOLM14. Kind of assay: cell viability relative to vehicle control; higher = less cytotoxic. The following applies: 10 µM; SRSF2 genotype: SRSF2 P95H/wt. A digest of the protocol: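 CRISPR-edited mutant clones and isogenic wild-type clones from four leukaemia lines were screened against Selleck bioactive, kinase and epigenetic probe libraries, with identity-inconsistent compounds excluded. Each compound was acoustically dispensed at a single 10 µM dose into 384-well plates holding 2000 cells in 50 µL medium per well. After 48 h the supernatant was removed and CellTiter-Glo luminescence was read. Viability was expressed as percent of the on-plate vehicle control and analysed in Genedata Screener.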
For the compound `O=C(Nc1cccc(Cl)c1)Nc1ncc(CCNc2ncnc3ccsc23)s1` [SNS-314 Mesylate], the cell viability is 18.7%. For `O=C(c1cn(Cc2cncn2Cc2ccc(Br)cc2)cc1-c1cccc2ccccc12)N1CCOCC1` the value was 35.1%; for `COc1cc(N2CCN(C)CC2)ccc1Nc1nccc(-c2cn(C)c3cnccc23)n1`, 3.24%; for `O=c1c(-c2ccc(O)cc2)coc2cc(O[C@@H]3O[C@H](CO)[C@@H](O)[C@H](O)[C@H]3O)ccc12` [Daidzin], 98%.

With `COc1nc(C)cnc1NS(=O)(=O)c1cccnc1-c1ccc(-c2nnco2)cc1` [Zibotentan (ZD4054)], the cell viability amounted to 100%. Then `Nc1ccc(-c2cccc(C(=O)Nc3cnc4nc(N5CCOCC5)oc4c3)n2)cn1`, with 86%; and `C[C@@H]1CC[C@@]2(OC1)O[C@H]1C[C@H]3[C@@H]4CC=C5C[C@@H](O[C@@H]6O[C@H](CO)[C@@H](O)[C@H](O)[C@H]6O)CC[C@]5(C)[C@H]4CC[C@]3(C)[C@H]1[C@@H]2C` [Trillin], with 84.5%.

For `CCCC(C)NC(=O)c1ccc(Cl)c(Cl)c1` (stereo not given), the cell viability came out at 112%. Then `C[C@@H]1C/C=C/C=C/C=C/C=C/[C@H](O[C@@H]2O[C@H](C)[C@@H](O)[C@H](N)[C@@H]2O)C[C@@H]2O[C@](O)(C[C@@H](O)C[C@H]3O[C@@H]3/C=C/C(=O)O1)C[C@H](O)[C@H]2C(=O)O` [Natamycin], with 98.5%. Then `CN1CCN(c2ccc(Nc3ncc4cc(C#N)c(=O)n(C5CCCC5)c4n3)cc2)CC1`, with 17.9%. For `COc1ccc(-c2oc3c(CC=C(C)C)c(O[C@@H]4O[C@H](CO)[C@@H](O)[C@H](O)[C@H]4O)cc(O)c3c(=O)c2O[C@@H]2O[C@@H](C)[C@H](O)[C@@H](O)[C@H]2O[C@@H]2O[C@@H](C)[C@H](O)[C@@H](O)[C@H]2O)cc1` [Epmedin C] the value was 107%; for `CC1=C(CC[C@@H](C)CO[C@@H]2O[C@H](CO)[C@@H](O)[C@H](O)[C@H]2O)O[C@H]2C[C@H]3[C@@H]4CC=C5C[C@@H](O[C@@H]6O[C@H](CO)[C@@H](O[C@@H]7O[C@@H](C)[C@H](O)[C@@H](O)[C@H]7O)[C@H](O)[C@H]6O[C@@H]6O[C@@H](C)[C@H](O)[C@@H](O)[C@H]6O)CC[C@]5(C)[C@H]4CC[C@]3(C)[C@@H]12` [Pseudoprotodioscin], 96.2%; for `O=C(NC[C@H](O)CN1CCc2ccccc2C1)c1cc(NC2COC2)ncn1`, 88.8%. In the case of `CCCc1cc(C)[nH]c(=O)c1CNC(=O)c1cc(-c2ccc(N3CCN(C)CC3)nc2)nc2c1cnn2C(C)C`, the cell viability stood at 55.9%. Then `Cc1cc(NS(=O)(=O)c2ccc(N)cc2)nc(C)n1` [sulfaisodimidine], with 106%; and `Cn1cnc(-c2cc3nccc(Oc4ccc(NC(=S)NC(=O)Cc5ccccc5)cc4F)c3s2)c1`, with 23.3%; and `Fc1ccc(C(c2ccc(F)cc2)N2CCN(C/C=C/c3ccccc3)CC2)cc1` [Flunarizine 2HCl], with 46.8%.

Consider `CNc1cccc(CCOc2ccc3c(c2)CN(CC(F)(F)F)C(=O)[C@H](CC(=O)O)C3)n1`, for which the cell viability was determined as 97.7%. For `Cc1cccc(-c2[nH]c(C(C)(C)C)nc2-c2ccc3c(c2)OCO3)n1` the value was 84.9%; for `CCOc1ccc(Cc2cc([C@]34OC[C@](CO)(O3)[C@@H](O)[C@H](O)[C@H]4O)ccc2Cl)cc1` [Ertugliflozin], 103%. Then `COC(=O)[C@H](c1ccccc1Cl)N1CCc2sccc2C1` [Clopidogrel (Plavix)], with 94.1%; and `CCCCCCCCCCCCCCCC(=O)OC` [Methyl palmitate], with 103%. For `O=[N+]([O-])c1ccc(S(=O)(=O)N2CCN(c3ccnc4cc(Cl)ccc34)CC2)c([N+](=O)[O-])c1` the value was 2.07%; for `Clc1ccc(COC(Cn2ccnc2)c2ccc(Cl)cc2Cl)c(Cl)c1` (stereo not given) [Miconazole (Monistat)], 67.2%.

Turning to `C[n+]1cc2c3c(ccc2c2ccc4cc5c(cc4c21)OCO5)OCO3` [Sanguinarine chloride], the cell viability came to 0.25%. For `CC1(C)Cc2c(sc(NC(=O)c3ccn[nH]3)c2C(N)=O)C(C)(C)O1` the value was 110%; for `CCN=C1N[C@@H]2[C@@H](O)[C@H](O)[C@@H](CO)O[C@@H]2S1` [Thiamet G], 92.8%. For `O=C(c1cccc(Cl)c1F)N1CCN(Cc2cccc(Nc3nccs3)n2)CC1` the value was 54.9%; for `O=C(Cn1ccnc1[N+](=O)[O-])NCc1ccccc1` [Benznidazole], 97.1%; for `CC[C@@]1(O)C(=O)OCc2c1cc1n(c2=O)Cc2cc3cc(O)ccc3nc2-1` [Hydroxy Camptothecine], 0.53%.
